# Data taken from PubChem BioAssay (NCATS).
# Records with an inconclusive call do not appear. Activity calls are given as the source filed them. Calls follow the shape of the dose curve; as a rule, active = well fitted cell-killing curve with a large enough effect; inconclusive = small, poorly fitted or top-dose-only effect; inactive = no such curve, though single readings can be large or run the other way.
# Assay: qHTS of pediatric cancer cell lines to identify multiple opportunities for drug repurposing: Primary screen for MG 63 (6-TG R) cells (AID 1347105); also: nearly all actives have a fitted effect of over 50% in size
# Settings: MG 63 (6-TG R) viability, CellTiter-Glo, 48 h; series mostly up to 46 µM
# Source text: Drug repurposing or repositioning has been offered as a strategy for drug development in oncology programs. This approach has special potential for childhood cancers and other rare or orphan diseases, where the expected return on new drug development has been a disincentive to pharmaceuticals. […] In this project we exploit the poly-pharmacology of drugs to discover new indications via phenotypic screening of a panel of 19 well-characterized cell lines derived from solid tumors seen in children and adolescents. The goal is to identify approved drugs with previously unrecognized anticancer properties that has the potential to reveal new mechanisms and biological processes involved in carcinogenesis or drug resistance. We employed a titration-based paradigm (quantitative high-throughput screening or qHTS), where all compounds were tested at multiple concentrations for their effect on cell viability. Concentration-response curves (CRCs) were derived directly from the primary screen, and both potency and efficacy values were used to identify compounds with robust bioactivity profiles. We screened the NIH Chemical Genomics Center (NCGC) Pharmaceutical Collection (NPC) and Mechanism Interrogation Plate (MIPE) small molecule collections of approved and investigational compounds against these cell lines; and measured metabolically active cells after 48 hours of compound treatment as a proxy for cell viability. […] Assay Submitter: Nathalia J. Martinez, National Center for Advancing Translational Sciences, National Institutes of Health, Rockville, MD, USA; email: natalia.martinez@nih.gov Shen, M et al. Quantitative high-throughput phenotypic screening of pediatric cancer cell lines identifies multiple opportunities for drug repurposing. Oncotarget 2017 Dec 19;9(4):4758-4772. PMID 29435139.
# The cells were obtained from University of North Carolina (UNC), Pediatric Preclinical Testing Program (PPT), and Coriell Institute (CI). qHTS cell viability assay: Cells were assayed in growth media at a density of 500-1,000 cells/well. Five microliters of cells were dispensed into 1,536-well, white, solid-bottom, TC-treated plates (Greiner Bio One) using a multidrop dispenser and incubated at 37 degrees C, 5% CO2, under a humidified atmosphere for 5 hours. Twenty-three nanoliters of compounds and controls (neutral control DMSO or positive control bortezomib at final concentration of 2.3 µM) were subsequently transferred by Kalypsys pintool. For primary screens, the MIPE collection was tested at 11-point dilutions (final concentrations range from 0.78 nM to 46 µM) and the NPC collection at 8-point dilutions (final concentrations range from 0.59 nM to 46 µM). Compounds tested in follow-up screens were assayed at 11-point dilutions. Cells were incubated for 48 hours, followed by addition of 3 µL of CellTiter-Glo (Promega). After a 15 min incubation at room temperature, samples were analyzed for luminescence intensity using a ViewLux High-throughput CCD imager equipped with clear filters.
# Potency is read from the fitted curve at half-maximal effect.
row,Compound,Potency
1,CCOc1ccccc1OCCNC(C)Cc1ccc(OC)c(S(N)(=O)=O)c1 (stereo not given),inactive
2,CC=C1NC(=O)[C@H]2CSSCCC=C[C@H](CC(=O)N[C@H](C(C)C)C(=O)N2)OC(=O)[C@H](C(C)C)NC1=O,0.0118 µM (active)
3,CCN(CC)CCNC(=O)c1ccc2nc(-c3ccccc3)c(-c3ccc(CN4CCC(n5c(=O)[nH]c6ccccc65)CC4)cc3)nc2c1,7.43 µM (active)
4,O=C(CCCCCCNC(=O)c1cnc(N(c2ccccc2)c2ccccc2)nc1)NO,14.8 µM (active)
5,COc1cc2ncnc(Nc3ccc(F)c(Cl)c3)c2cc1NC(=O)C=CCN1CCCCC1,inactive
6,NC(=O)Nc1cc(-c2cccc(F)c2)sc1C(=O)N[C@H]1CCCNC1,7.43 µM (active)
7,Cc1cc(Nc2nc(N[C@@H](C)c3ccc(F)cc3)c(C#N)cc2F)n[nH]1,3.72 µM (active)
8,CC[C@@H]1C(=O)N(C)c2cnc(Nc3ccc(C(=O)NC4CCC(N5CCN(CC6CC6)CC5)CC4)cc3OC)nc2N1C(C)C (stereo not given in full),11.8 µM (active)
9,Cn1cc(-c2ccncc2)c(-c2ccc(OCc3ccc4ccccc4n3)cc2)n1,inactive
10,O=C(O)CCCc1c[nH]c2ccccc12,inactive
11,CCC(=C(c1ccccc1)c1ccc(OCCN(C)C)cc1)c1ccccc1,inactive
12,OCc1ccc(-c2ccc(-c3ccc(CO)s3)o2)s1,11.8 µM (active)
13,COc1cccc(Nc2c(C(N)=O)cnc3c(C)cc(S(=O)(=O)c4cccc(C(=O)N(C)C)c4)cc23)c1,inactive
14,CN(C)Cc1c(C(=O)NCCOc2ccc(C(=O)NO)cc2)oc2ccccc12,3.72 µM (active)
15,COc1cc2c(NC3CCN(C(C)C)CC3)nc(C3CCCCC3)nc2cc1OCCCN1CCCC1,23.5 µM (active)
16,N#CCNC(=O)c1ccc(-c2ccnc(Nc3ccc(N4CCOCC4)cc3)n2)cc1,18.7 µM (active)
17,COc1c(OCCCN2CCOCC2)ccc2c3n(c(=NC(=O)c4cnc(N)nc4)nc12)CCN3,0.0407 µM (active)
18,CC=CC1=C(C(=O)O)N2C(=O)[C@H](NC(=O)[C@H](N)c3ccc(O)cc3)[C@@H]2SC1,inactive
19,Cc1ccc(C(=O)Nc2ccc(CN3CCN(C)CC3)c(C(F)(F)F)c2)cc1C#Cc1cnc2cccnn12,7.43 µM (active)
20,COc1ccc(-c2cc3c(C)nc(N)nc3n(C3CCC(OCCO)CC3)c2=O)cn1 (stereo not given),0.0187 µM (active)

row,Compound,Potency
1,Cc1ccc(CN2CCNCC2)cc1NC(=O)CNc1ccc(F)c(F)c1,inactive
2,NC1(Cc2ccc(Cl)cc2)CCN(c2ncnc3[nH]ccc23)CC1,14.8 µM (active)
3,Cc1cc(N2CCOCC2)cc2[nH]c(-c3c(NC[C@@H](O)c4cccc(Cl)c4)cc[nH]c3=O)nc12,2.96 µM (active)
4,CN(c1ncccc1CNc1nc(Nc2ccc3c(c2)CC(=O)N3)ncc1C(F)(F)F)S(C)(=O)=O,9.35 µM (active)
5,C1=CCOCc2cc(ccc2OCCN2CCCC2)Nc2nccc(n2)-c2cccc(c2)OCC1,11.8 µM (active)
6,Cc1ccc(C(=O)Nc2cccc(C(F)(F)F)c2)cc1-c1ccc2nc(NCCN3CCOCC3)ncc2c1,14.8 µM (active)
7,Cc1cnc(Nc2ccc(F)cc2Cl)nc1-c1c[nH]c(C(=O)N[C@H](CO)c2cccc(Cl)c2)c1,29.6 µM (active)
8,C=C1C(=CC=C2CCCC3(C)[C@@H]([C@H](C)C=CC=CC(O)(CC)CC)CC[C@@H]23)C[C@@H](O)C[C@@H]1O (stereo not given in full),inactive
9,CN1CCN(c2ccc3nc(-c4c(N)c5c(F)cccc5[nH]c4=O)[nH]c3c2)CC1,inactive
10,CC1=C(CO)C(=O)O[C@@H]([C@@H](C)[C@H]2CC[C@H]3[C@@H]4C[C@H]5O[C@]56[C@@H](O)C=CC(=O)[C@]6(C)[C@@H]4CC[C@]23C)C1,0.743 µM (active)
11,Cc1[nH]c2ccccc2c1CCNCc1ccc(C=CC(=O)NO)cc1,0.469 µM (active)
12,Cc1cc(Nc2cc(N3CCN(C)CC3)nc(Sc3ccc(NC(=O)C4CC4)cc3)n2)n[nH]1,18.7 µM (active)
13,COc1ccc(C(=O)CC2(O)C(=O)Nc3c(Cl)ccc(Cl)c32)cc1 (stereo not given),3.72 µM (active)
14,C=CC(=O)Nc1cc2c(Nc3ccc(F)c(Cl)c3)ncnc2cc1C#CC(C)(C)N1CCN(C)CC1,5.9 µM (active)
15,O=C(C=Cc1c(C(=O)O)[nH]c2cc(Cl)cc(Cl)c12)Nc1ccccc1,inactive
16,O=C(O)[C@H](Cc1c[nH]c2ccccc12)N1C(=O)c2ccccc2C1=O,inactive
17,Cc1[nH]nc2ccc(-c3cncc(OC[C@@H](N)Cc4ccccc4)c3)cc12,2.96 µM (active)
18,Cc1cn(-c2cc(NC(=O)c3ccc(C)c(Nc4nccc(-c5cccnc5)n4)c3)cc(C(F)(F)F)c2)cn1,inactive
19,COc1cccc2nc(-c3cccs3)nc(NN3C(=O)C=C(C)C3=O)c12,2.96 µM (active)
20,C=CC(=O)N1CCC[C@@H](n2nc(-c3ccc(Oc4ccccc4)cc3)c3c(N)ncnc32)C1,23.5 µM (active)
